Data from PubChem BioAssay AID1850 (Southern Research Specialized Biocontainment Screening …, 2009).
Out of some 310,000 compounds screened, about 1,000 (0.32%) were called active. Only a sample is shown. Entries with a potency or affinity are not part of this list. A number with no mark means an inactive call. No rule for the calls is given here.

Experiment: PhoP regulon inhibitors, Salmonella typhi PhoP promoter GFP reporter, confirmatory (AID 1850);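 also: 0% = induced wells with vehicle and 100% = uninduced wells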
Settings: fluorescence, 4 h, at 50 µM, hits give high values

Compound	inhibition [%]
CCC1=C2CC[C@H]3C(=O)N(C)C(=O)[C@H]3[C@H]2[C@@]2(Cc3ccccc3)C(=NCC(=O)OC)OC(=O)N2C1=O	-11.3
CC(Sc1nnc(-c2ccccc2Br)o1)C(=O)N1CCOCC1 (stereo not drawn)	0.36
O=C(NCC1CCCO1)c1cccc(NC(=O)c2ccc(Br)cc2)c1 (stereo not drawn)	-6.91
CC(C)c1ccc(NC(=O)CSc2nc3ccsc3c(=O)n2Cc2ccc(C(=O)O)cc2)cc1	-12
COC(=O)CC1=C(C(=O)OC)C(c2ccc3c(c2Cl)OCO3)C(C#N)=C(N)O1 (stereo not drawn)	-2.85
CCC(=C(c1ccc(OC)cc1)c1ccc(OC)cc1)c1cn(CC(O)CN(CCO)CCO)c2ccccc12 (stereo not drawn)	1.98
COc1ccccc1-n1c(SCC(=O)Nc2ccc(F)cc2)nc2c(c1=O)SCC2	4.39
C=CCn1c2ccccc2n2nc(C)c(=O)nc12	5.77
COc1ccc(/C=C/C(=O)NCCCc2ccccc2)cc1	2.3
COc1ccc(NC(=O)Cc2ccccc2)cc1	-3.71
CCNC(=S)N1CCNC(=O)C1CC(=O)OC (stereo not drawn)	-0.49
CCCSC(=S)NC1CCS(=O)(=O)C1 (stereo not drawn)	14.2
C=CCSC(=S)NC1CCS(=O)(=O)C1 (stereo not drawn)	4.24
COCCSc1nnc(NC(=O)C2CCCO2)s1 (stereo not drawn)	-16.4
Oc1c(C(c2ccc(Cl)cc2)N2CCCC2)cc(Cl)c2cccnc12 (stereo not drawn)	-16.5
CC(=O)NC(c1ccc(C)cc1)c1cc(Cl)c2cccnc2c1O (stereo not drawn)	-5
Oc1c(C(c2ccccn2)N2CCCCC2)cc(Cl)c2cccnc12 (stereo not drawn)	20.3
CCN1CCN(C(c2ccc(C(F)(F)F)cc2)c2ccc3cccnc3c2O)CC1 (stereo not drawn)	-8.31
Oc1c(C(c2ccccn2)N2CCC(Cc3ccccc3)CC2)cc(Cl)c2cccnc12 (stereo not drawn)	-1.4
CN1CCN(C(c2ccc(C(F)(F)F)cc2)c2cc(Cl)c3cccnc3c2O)CC1 (stereo not drawn)	2.9
CN1CCN(C(c2ccccn2)c2cc(Cl)c3cccnc3c2O)CC1 (stereo not drawn)	-16.9
CN1CCN(C(c2cccnc2)c2ccc3cccnc3c2O)CC1 (stereo not drawn)	4.05
CCOCCOC(=O)c1ccc(-n2cncn2)nc1	19.6
Cn1c(NC(=O)CC2CCCCC2)cc(=O)n(C)c1=O	-13.1

Compound	inhibition [%]
C/C(=N\Nc1nc2ccccc2[nH]1)c1ccc2c(c1)OCCO2	11.8
COc1ccc(Br)cc1C(=O)NC(=S)Nc1c(C)n(C)n(-c2ccccc2)c1=O	14.4
CC1(c2ccccc2)NC(=O)N(CC(=O)NCCC2=CCCCC2)C1=O (stereo not drawn)	0.28
CNC[C@H](CC1CCCCC1)NC[C@H](CO)NCC1(c2ccccc2)CC1	-8.16
CNC[C@H](CC1CCCCC1)NC[C@H](CO)NCCc1cccc(C(F)(F)F)c1	10.8
CCC[C@@H](CN[C@@H](CNC)C(C)C)NCCCCc1ccccc1	16.7
CCC[C@@H](CNC)NC[C@H](Cc1ccccc1)NCCCCc1ccccc1	3.99
CNC[C@H](CC1CCCCC1)NC[C@H](NCCC1CCCC1)[C@H](C)O	22.8
O=C(CC12CC3CC(CC(C3)C1)C2)NC(Cc1ccccc1)C(=O)O (stereo not drawn)	-9.42
CC(C)n1nc(C(=O)OCC(=O)N(C)C2CCS(=O)(=O)C2)c2ccccc2c1=O (stereo not drawn)	-1.06
COCCn1c(SCc2cccc(F)c2)nc2cc(C(=O)OC)ccc2c1=O	6.64
O=C(c1cc(-c2cccc(O)c2)on1)N1CCCCCC1	14.9
CN(C)S(=O)(=O)c1cccc(NC(=O)COc2ccc(C(=O)c3ccccc3)cc2)c1	-35.4
COc1ccc(CCn2c(-n3nc(C)cc3C)nc3c2c(=O)[nH]c(=O)n3C)cc1	0.46
O=C(NCC(=O)N1CCCCC1)c1ccc(Br)o1	20.3
N#C/C(=N\Nc1ccc(S(=O)(=O)N2CCOCC2)cc1)C(N)=S	6.96
O=C(Nc1ccc(SC(F)F)cc1)C1CC(=O)N(Cc2ccccc2)C1 (stereo not drawn)	17.5
OCC1(Cc2ccc(Cl)cc2)CCN(Cc2ccc(F)c(F)c2)CC1	1.77
CCn1c(=O)n(CC)c2cc(NC(=O)c3ccccc3Cl)ccc21	-4.48
C/C(CC(=O)Nc1ccc2c(c1)OCO2)=N\NC(=O)OC(C)(C)C	1.68
Cc1ccc(C(=O)Nc2cccc(NC(=O)c3cccs3)c2)c(C)c1	-6.14
Cc1cc(C)c(S(=O)(=O)NCCCn2ccnc2)c(C)c1	-3.5
CCCCC[n+]1cccc2c3ccccc3ccc21	0.18
CCCCCCCCCCCCCCCC[n+]1cccc2ccccc21	-4.68

Compound	inhibition [%]
Cc1ccc(-c2c[n+](CC(=O)N3c4ccccc4Sc4ccccc43)c3n2CCC3)cc1	6.09
O=C(C[n+]1cc(-c2ccc(F)cc2)n2c1CCC2)N1c2ccccc2Sc2ccccc21	-2.79
COc1ccc(-c2c[n+](CC(=O)N3c4ccccc4Sc4ccccc43)c3n2CCC3)cc1	18.6
O=C(C[n+]1cc(-c2ccccc2)n2c1CCC2)N1c2ccccc2Sc2ccccc21	13.9
CC/C(=N\NC(=O)c1ccncc1)C12CC3CC(CC(C3)C1)C2	8.69
CCOC(=O)N1CCC(=NNC(=O)COc2ccc(C#N)cc2)CC1	-4.18
COc1ccc(OC)c(CCNC(=O)c2sc3nc4n(c(=O)c3c2C)CCC4)c1	4.26
Cc1occc1C(=O)N/N=C/c1ccc(Br)s1	1.4
Cc1ccc(/C=N/NC(=O)c2ccoc2C)s1	0.98
CC(/C=N\NC(=O)CN1CCN(S(=O)(=O)c2ccc(C)cc2)CC1)=C\c1ccccc1	-12
CCOC(=O)[C@H]1[C@H]2COc3ccccc3[C@@H]2N2C(=O)c3ccccc3NC(=O)[C@@]12C	-4.39
CCCOc1ccc(-c2nc(N3CCN(C)CC3)c3ccccc3n2)cc1	9.86
O=C(NC(c1ccccc1)c1cc(Cl)c2cccnc2c1O)c1cccnc1 (stereo not drawn)	-1.98
O=C(O)COc1ccccc1C(Nc1ccccn1)c1cc(Cl)c2cccnc2c1O (stereo not drawn)	-6.17
CC(=O)c1ccc(OCC(O)CN2CCN(CCO)CC2)cc1 (stereo not drawn)	-2.27
O=C(COC(=O)CCCN1C(=O)c2cccc3cccc(c23)C1=O)Nc1cccc(C(F)(F)F)c1	-5.09
CCOc1ccc(OCCNC2CCCC2)cc1	6.72
Cc1ccc(OCCCNC2CCCC2)cc1	2.57
Oc1c(CN2CCN(c3ccccc3)CC2)cc(Br)c2cccnc12	-1.71
O=C(Oc1c(CN2CCOCC2)cc(Cl)c2cccnc12)c1ccccc1Cl	4.13
COCc1cc(CN2CCCC2)c(O)c2ncccc12	-3.73
O=C(Oc1c(CN2CCOCC2)cc(Cl)c2cccnc12)c1cccs1	-0.05
O=C(Nc1ccc(-c2nc3cccnc3s2)cc1)c1cccnc1Cl	16.9
CC(=O)Nc1ccc(S(=O)(=O)N2CCN(c3cc(C)nc4ncnn34)CC2)cc1	-16.9

Compound	inhibition [%]
O=C(Nc1ccccc1)Nc1ccc(F)cc1F	-5.6
CC(=O)Nc1cccc(NC(=S)Nc2ccc(F)cc2F)c1	4.43
Cc1ccc(C(=O)N(CCCN(C)C)c2nc3ccc(Cl)cc3s2)cc1C	9.54
CN(C)CCCN(C(=O)c1sc2ccccc2c1Cl)c1nc2ccc(F)cc2s1	-7.99
CN(C)CCCN(C(=O)c1ccc2c(c1)CCCC2)c1nc2ccc(F)cc2s1	16.4
CN(C)CCCN(C(=O)C1=COCCO1)c1nc2ccc(Br)cc2s1	-8.06
CCOc1ccc2nc(N(CCCN(C)C)C(=O)c3ccc4c(c3)CCCC4)sc2c1	2.97
CCN(CC)CCN(C(=O)c1ccc2c(c1)CCCC2)c1nc2ccc(C)cc2s1	-8.88
Cc1cccc2sc(N(CCCN(C)C)C(=O)c3sc4ccccc4c3Cl)nc12	-4.13
CN(C)CCN(C(=O)C1=COCCO1)c1nc2ccc(F)cc2s1	-3.62
Cc1cccc(Cl)c1OCCN1CCCC1	-6.23
O=C(NCCN1CCOCC1)/C(=C/c1ccc(Cl)cc1)NC(=O)c1ccccc1	0.05
COc1cc(CCC(=O)OCC(=O)Nc2ccc(C)cc2Cl)cc(OC)c1OC	-0.48
Cc1ccc(S(=O)(=O)Nc2nncs2)cc1	-8.26
CC(CCN1CCN=C1Nc1ccccc1)c1ccccc1 (stereo not drawn)	0.31
COc1ccccc1CNC(=O)CCC(=O)N1C[C@H]2C[C@@H](C1)c1cccc(=O)n1C2	0.48
CCOCC(=O)Nc1nnc(SCCOC)s1	-8.99
CC(=O)NC(CC(=O)c1ccc([N+](=O)[O-])cc1)C(Cl)(Cl)Cl (stereo not drawn)	-10.7
O=C(CC(n1cncn1)C(Cl)(Cl)Cl)c1ccc([N+](=O)[O-])cc1 (stereo not drawn)	-2.18
O=C(CSC1=NC(=O)C(c2ccccc2)C(=O)N1)Nc1ccccc1[N+](=O)[O-] (stereo not drawn)	0.46
Cc1ccccc1-n1ncc2c1CC(C)(C)CC2NC(=O)C1CCC1 (stereo not drawn)	6.32
